According to PubChem BioAssay (Tox21):
Results filed as inconclusive are left out. A number with no mark means an inactive call. The call rests on the fitted dose curve; in most records, active means well fitted curve in the direction sought with a large enough effect in the repeat runs; inconclusive means weak or mixed curves; inactive means no such curve, though single readings can be large; an effect the other way counts as inactive or inconclusive.

Tested on: not listed separately
Experiment: qHTS assay to identify small molecule antagonists of the retinoid-related orphan receptor gamma (ROR-gamma) signaling pathway - cell viability counter screen (AID 1159520)
Conditions: Tet-on RORgamma CHO cells viability, ATP luminescence, 16 h; series mostly up to 92.4 µM; activity, negative = cytotoxicity: at the top concentration
Summary of the method: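 Tet-on ROR gamma CHO cells were given compounds for 2 hr, then doxycycline hyclate at 1 uM final, and incubated 16 hr at 37 C. Viability was measured as ATP content by CellTiter-Glo luminescence.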
Further: nearly all actives have a fitted effect of over 50% in size.
On the % scale 0 is the no-effect control and ±100 the full control effect.

Compared with `CC(C)OC(=O)CCCCC(=O)OC(C)C`, `C=C(C)C(=O)OCC(C)(C)COC(=O)C(=C)C` is lower in “activity, negative = cytotoxicity” value: 1.95% for the first, -2.81% for the second.

First: Cc1ccc(S(=O)(=O)O)c(C)c1
Second: CC(=O)Nc1cccc(C)c1
The “activity, negative = cytotoxicity” value of the first is higher: 10.9% for the first, 10.8% for the second.

Going from `CC(C)CCCCOC(=O)c1ccccc1C(=O)OCCCCC(C)C` to `CCCCCCOC(=O)CC`, the “activity, negative = cytotoxicity” value rises from -11.2% to 9.12%.

First: OCCN(CCO)c1cccc(Cl)c1
Second: O=C(O)Cc1ccc(Cl)cc1Cl
The “activity, negative = cytotoxicity” value of the first is higher: 10.3% for the first, -12.8% for the second.

Going from `O=C(c1ccc(O)cc1)c1ccc(O)c(O)c1O` to `C=C(C)C(=O)OCc1ccccc1`, the “activity, negative = cytotoxicity” value falls from -8.23% to -14.6%.

First: CCCCNC1CC(C)(C)NC(C)(C)C1
Second: CCCCCOC(=O)CCC
The “activity, negative = cytotoxicity” value of the first is lower: 5.83% for the first, 8.71% for the second.

Going from `CCO[Si](CCCS)(OCC)OCC` to `CCOCCOCCOCC`, the “activity, negative = cytotoxicity” value rises from -6.64% to 10%.

First: CC(CC=O)CCCC(C)(C)O (configuration not stated)
Second: C=C(C)C(=O)OCCN(CC)CC
The “activity, negative = cytotoxicity” value of the first is higher: 9.49% for the first, 0.572% for the second.

Going from `O=C(O)CCSSCCC(=O)O` to `CCCC/C=C\CCCCCCCCCC=O`, the “activity, negative = cytotoxicity” value falls from -5.97% to -13.2%.

Going from `O=C1CCCC(=O)O1` to `Cc1ccccc1N=O`, the “activity, negative = cytotoxicity” value falls from 7.23% to 0.794%.

First: CCCOC(OCCC)OCCC
Second: CCc1ccc(C=O)cc1
The “activity, negative = cytotoxicity” value of the first is higher: 2.79% for the first, -21.3% for the second.

First: CC(=O)Nc1ccc(S(=O)(=O)Nc2ccc([N+](=O)[O-])cc2)cc1
Second: NS(=O)(=O)c1ccc(NC(=O)CCC(=O)O)cc1
The “activity, negative = cytotoxicity” value of the first is lower: -0.144% [at 42.5 µM] for the first, 0.622% [at 42.5 µM] for the second.

Compared with `CCCCNc1ccc(C(=O)OCCN(C)C)cc1`, `CCOC(=O)c1ccc(OC(=O)CCCCCN=C(N)N)cc1` is lower in “activity, negative = cytotoxicity” value: 0.516% [at 42.5 µM] for the first, -2.3% [at 42.5 µM] for the second.

Compared with `COc1ccc2c(c1)C(=O)N(CCc1ccc(S(=O)(=O)NC(=O)NC3CCCCC3)cc1)C(=O)C2(C)C`, `CC(C)(C)c1nnc(NS(=O)(=O)c2ccc(N)cc2)s1` is lower in “activity, negative = cytotoxicity” value: -0.763% [at 42.5 µM] for the first, -1.14% [at 42.5 µM] for the second.

Going from `CCN(C)C(=O)Oc1cccc([C@H](C)N(C)C)c1` to `COCCOC(=O)C1=C(C)NC(C)=C(C(=O)OC(C)C)C1c1cccc([N+](=O)[O-])c1` (configuration not stated), the “activity, negative = cytotoxicity” value falls from 3.28% [at 42.5 µM] to -1.95% [at 42.5 µM].

Compared with `COc1cc2c(cc1OC)[C@@H]1CC(=O)[C@@H](CC(C)C)CN1CC2`, `COC(=O)[C@@H]1[C@H]2C[C@H]3c4[nH]c5ccccc5c4CCN3C[C@@H]2CC[C@@H]1O` is lower in “activity, negative = cytotoxicity” value: -1.25% [at 42.5 µM] for the first, -2.06% [at 42.5 µM] for the second.

Going from `COP(=O)(OC)OC(c1ccc(Cl)cc1)P(=O)(OC)OC` (configuration not stated) to `CCCCCCOc1ccccc1C(N)=O`, the “activity, negative = cytotoxicity” value falls from 6.5% [at 42.5 µM] to -1.35% [at 42.5 µM].

First: CCCCN
Second: NNc1nnc(NN)c2ccccc12
The “activity, negative = cytotoxicity” value of the first is higher: 0.842% [at 42.5 µM] for the first, -0.568% [at 42.5 µM] for the second.

For `C[Si](C)=O`, the activity, negative = cytotoxicity was 0.127% [at 8.39 µM].

In the case of `CC(CN)CC(C)(C)CCN` (configuration not stated), the “activity, negative = cytotoxicity” value was 0.331% [at 240 µM].

Biological target: Nuclear receptor ROR-gamma (Homo sapiens) (UniProt P51449)
Experiment: qHTS assay to identify small molecule antagonists of the retinoid-related orphan receptor gamma (ROR-gamma) signaling pathway (AID 1159521;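 further: CHO cells with doxycycline inducible ROR-gamma driving an RORE luciferase reporter; top concentration of the series differs between compounds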)
Conditions: Tet-on RORgamma CHO cells, RORE-luciferase, 16 h; series mostly up to 92.4 µM; activity change, negative = inhibition: at the top concentration
Summary of the method: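 Readout: ONE-Glo luciferase luminescence, 30 min at room temperature. System: Tet-on RORγ CHO, RORE-LUC. Sequence: compound 2 h, doxycycline 1 uM final, 16 h at 37 C.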

First: CC(C)OC(=O)CCCCC(=O)OC(C)C
Second: C=C(C)C(=O)OCC(C)(C)COC(=O)C(=C)C
The “activity change, negative = inhibition” value of the first is higher: 30.8% for the first, 9.08% for the second.

Compared with `Cc1ccc(S(=O)(=O)O)c(C)c1`, `CC(=O)Nc1cccc(C)c1` is higher in “activity change, negative = inhibition” value: -1.86% for the first, 19.4% for the second.

Going from `CC(C)CCCCOC(=O)c1ccccc1C(=O)OCCCCC(C)C` to `CCCCCCOC(=O)CC`, the “activity change, negative = inhibition” value falls from 8.65% to -3.54%.

Going from `OCCN(CCO)c1cccc(Cl)c1` to `O=C(c1ccc(O)cc1)c1ccc(O)c(O)c1O`, the “activity change, negative = inhibition” value rises from -2.39% to 27.2%.

Going from `CCCCNC1CC(C)(C)NC(C)(C)C1` to `CCO[Si](CCCS)(OCC)OCC`, the “activity change, negative = inhibition” value rises from -18.5% to 2.03%.

Going from `CC(CC=O)CCCC(C)(C)O` (configuration not stated) to `O=C(O)CCSSCCC(=O)O`, the “activity change, negative = inhibition” value rises from -1.92% to 4.58%.

With `O=C1CCCC(=O)O1` the “activity change, negative = inhibition” value was 16%.

Compared with `CC(=O)Nc1ccc(S(=O)(=O)Nc2ccc([N+](=O)[O-])cc2)cc1`, `COc1ccc2c(c1)C(=O)N(CCc1ccc(S(=O)(=O)NC(=O)NC3CCCCC3)cc1)C(=O)C2(C)C` is higher in “activity change, negative = inhibition” value: -26.7% [at 42.5 µM] for the first, -11.2% [at 42.5 µM] for the second.

First: CCCCNc1ccc(C(=O)OCCN(C)C)cc1
Second: CCN(C)C(=O)Oc1cccc([C@H](C)N(C)C)c1
The “activity change, negative = inhibition” value of the first is higher: 1.79% [at 42.5 µM] for the first, -1.16% [at 42.5 µM] for the second.

First: CC(C)(C)c1nnc(NS(=O)(=O)c2ccc(N)cc2)s1
Second: COc1cc2c(cc1OC)[C@@H]1CC(=O)[C@@H](CC(C)C)CN1CC2
The “activity change, negative = inhibition” value of the first is lower: 7.55% [at 42.5 µM] for the first, 10.8% [at 42.5 µM] for the second.
